This is a sample that favours compounds with a hit; in the whole collection about 3.2% have one here.
Sm TGR inh: S. mansoni TGR enzyme inhibition; purified TGR, DTNB reduction, TNB absorbance 405 nm; Potency, µM (doses to about 114 µM), inactives show at the top dose activity change, negative = inhibition, hits mostly inhibitors; actives 3% (n = 360,000); also: nearly all actives have a fitted effect of over 60% in size
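First, TGR (20 nM dispensed) and NADPH were mixed with compound. Second, a 15 min room-temperature incubation followed. Third, further NADPH and then DTNB were added to start the reaction. Finally, TNB absorbance was monitored kinetically.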
AmpC inh detg: AmpC beta-lactamase inhibition with detergent present | AID 485294 | Potency, µM (top dose mostly 114 µM), for inactives: top-dose activity change, negative = inhibition, usual class: inhibitors | AmpC hydrolysis of nitrocefin, absorbance 480 nm, 0.01% Triton | actives 0.041% (n = 370,000) | P00811;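 also: 0% = no-compound wells and -100% = no-enzyme wells; nearly all actives have a fitted effect of over 25% in size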
Target sequence (P00811 whole entry, looked up): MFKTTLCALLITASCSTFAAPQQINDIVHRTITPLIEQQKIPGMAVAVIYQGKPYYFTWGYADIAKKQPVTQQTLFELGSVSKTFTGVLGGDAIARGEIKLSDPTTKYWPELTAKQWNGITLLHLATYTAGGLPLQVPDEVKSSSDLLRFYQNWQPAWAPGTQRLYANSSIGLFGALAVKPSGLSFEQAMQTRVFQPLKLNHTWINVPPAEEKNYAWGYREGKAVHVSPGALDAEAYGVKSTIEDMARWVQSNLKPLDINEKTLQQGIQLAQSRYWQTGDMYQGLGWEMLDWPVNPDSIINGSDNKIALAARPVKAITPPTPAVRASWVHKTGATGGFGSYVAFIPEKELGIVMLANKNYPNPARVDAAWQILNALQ
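AmpC (5.3 nM in the dispensed reagent) in 20 mM phosphate pH 7.0 with 0.01% (detergent screen) or 0.0001% Triton X-100 was preincubated with compounds for 15 min at room temperature. Nitrocefin was then added from an 800 uM solution, and hydrolysis was followed at 480 nm.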
AMA1-RON2 inh: disrupts binding of P. falciparum AMA1 to RON2; AlphaScreen AMA1-biotinylated RON2 peptide binding; Potency, µM (titrated, usually from 58.2 µM), inactives show top-dose activity change, negative = inhibition, usual class: inhibitors; actives 0.2% (n = 360,000); AID 720542;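 also: 0% = vehicle wells and -100% = peptide control; nearly all actives have a fitted effect of over 45% in size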
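AMA1 (3D7) with his tag at 25 nM final met compounds first, then biotinylated RON2 peptide at 25 nM; detection used donor plus acceptor beads, 10 µg/mL apiece, read by AlphaScreen after 30 min at room temperature.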
RE007 growth inh: less growth of the S. pombe RE007 Vpr strain; S. pombe RE007 Vpr strain, BacTiter-Glo ATP luminescence, 24 h; Potency, µM (series often up to 92.2 µM), without a hit: at the highest dose activity change, negative = less growth, usual class: inhibitors; actives 0.21% (n = 360,000); active = well fitted falling curve with a large enough effect; inconclusive = small, poorly fitted or top-dose-only effect; inactive = no such curve, though single readings can be large or run the other way; also: nearly all actives have a fitted effect of over 50% in size
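Fission yeast RE007 carrying one integrated HIV-1 vpr copy, seeded at OD 0.01 in PMG+AL medium with 23 nL pinned compound. Grown 24 h at 30 degrees; viability read by BacTiter-Glo luminescence after 5 min.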
AmpC no deterg: AmpC beta-lactamase inhibition without detergent; Potency, µM (series often up to 57.1 µM), inactives show at the highest dose activity change, negative = inhibition, hits mostly inhibitors; AID 485341; P00811; actives 0.52% (n = 330,000); AmpC nitrocefin hydrolysis, absorbance 480 nm, 0.0001% Triton;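 also: plate controls were no compound for no effect and no enzyme for full effect; nearly all actives have a fitted effect of over 20% in size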
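AmpC (5.3 nM in the dispensed reagent) in 20 mM phosphate pH 7.0 with 0.01% (detergent screen) or 0.0001% Triton X-100 was preincubated with compounds for 15 min at room temperature. Nitrocefin was then added from an 800 uM solution, and hydrolysis was followed at 480 nm.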
* marks the source's active call; other numbers are inactive results; u = inconclusive; x = no result shown; [ ] = dose if it differs, or a comment. Unless noted, calls follow the shape of the dose curve; as a rule, active = well fitted curve in the direction sought with a large enough effect; inconclusive = small, poorly fitted or top-dose-only effect, or another doubt; inactive = no such curve, though single readings can be large; an effect the other way counts as inactive or inconclusive. Unless noted, % is scaled to controls: 0 for no effect and ±100 for the full control effect; potency is read from the fitted curve at half-maximal effect.

SMILES | Sm TGR inh | AmpC inh detg | AMA1-RON2 inh | RE007 growth inh | AmpC no deterg
CCN(CC)CCNC(=O)C1CCN(S(=O)(=O)N2CCCCC2)CC1 | 0.3% | 2.0% | 0.1% | -13.3% | 0.282µM*
CCOC(=O)c1ccc(N2C(=O)C=CC2=O)cc1 | 0.501µM* | 1.3% | 1.2% | 5.62µM* | -27.4%
COC(=O)c1ccccc1NC(=O)COC(=O)/C=C/c1ccco1 | 25.1µM* | u | 0.3% | 10.5% | -7.9%[11.4 µM]
C#CCNC(=O)C1=C[C@H](C2CCCCC2)[C@@H](CCCO)[C@H](OCC)O1 | 17.8µM* | 2.4% | 0.0% | 11.6% | 78.9%
O=C(O)C(=O)Cc1c[nH]c2ccccc12 | 44.7µM* | u | -2.0% | 8.4% | -15.7%
Cc1ccc(CS(=O)Cc2ccc(C(=O)NC3CCCCCC3)o2)cc1 (centres undefined) | u | 2.9% | 6.0% | 2.4% | 56.3%
COc1ccc(S(=O)(=O)N2CCC(n3c(C(F)(F)F)nc4cccnc43)CC2)cc1OC | -1.1% | 1.1% | x | x | x
O=C1NC(=O)N(c2ccccc2)C(=O)/C1=C\C=C\c1ccccc1 | 14.1µM* | -3.1% | 2.7% | 33.3% | -54.2%
CC(C)NC(=O)c1nn2c(C(F)(F)F)cc(-c3ccco3)nc2c1Cl | u | -1.8% | 42.0% | -9.0% | -11.8%
Cc1c(Cl)cccc1-n1c(CCC(=O)O)ccc1-c1cccs1 | 39.8µM* | 6.0% | x | x | x
COc1ccc(NC(=O)C(Cl)=C(Cl)Cl)cn1 | 0.7% | u | -17.0% | 0.0% | -9.5%
CCCS(=O)(=O)c1nc(S(=O)(=O)c2ccc(C)cc2)c(NCc2ccccn2)s1 | 7.94µM* | -3.8% | 69.5% | 3.0% | -9.5%
CCC1(c2ccccc2)NC(=O)N(CC(=O)Nc2cc(S(=O)(=O)N3CCCCC3)ccc2N(C)C)C1=O (centres undefined) | 3.9% | u | 3.9% | 1.1% | -15.4%
Cc1ccc(-c2nnn(CC(=O)N(c3ccccc3)C(C(=O)NC3CCCC3)c3ccncc3)n2)o1 (centres undefined) | -6.4% | -4.6% | 17.7% | 7.8% | -5.5%
CCOC(=O)C1CCCN(Cc2cc(OC)c(O)c(OC)c2)C1 (centres undefined) | 15.8µM* | u | -4.0% | 10.5% | -17.8%
O=C(CSc1ccc(-c2ccco2)nn1)c1ccccc1 | 8.91µM* | 0.1% | 35.6% | -28.6% | -37.8%
CN1C2CCC1/C(=C/c1ccccn1)C(=O)/C2=C\c1ccccn1 | -25.5% | u | 2.5% | u | -12.3%
CCN(CC)c1cc2c(c3c1ccn3C)C1CCC2C1 (centres undefined) | x | x | u | -25.8% | x
C#CCNC(=O)C1=C[C@H](c2ccccc2)[C@@H](CCCO)[C@H](OCC)O1 | 20µM* | -3.3% | -3.8% | -3.1% | 10.2%
COc1ccc2nc3oc(C(=O)N4CCN(c5cc(C)ccc5C)CC4)cc3cc2c1 | 89.1µM* | -1.8% | x | x | x
Cc1ccc(S(=O)(=O)c2nc(-c3ccc(F)cc3)oc2N2CCN(c3ccccc3)CC2)cc1 | -1.0% | 0.2% | x | x | x
O=C(CCc1ccc(O)c(O)c1)N/N=C/c1ccc2c(c1)OCO2 | 11.2µM* | 4.5% | -24.8% | 9.3% | -30.5%
CCOC(=O)c1cc(-c2ccccc2)n(CCC(=O)O)c1C | 3.1% | 0.4% | -5.2% | -8.3% | -5.0%
Cc1nnc2c3ccccc3nc(N3CCN(c4cccc(Cl)c4)CC3)n12 | 1.8% | 2.6% | x | x | x
Cc1ccc(-c2nn3c(C)nnc3s2)cc1NC(=O)c1ccc(Br)o1 | 50.1µM* | 1.2% | -4.4% | 1.8% | -0.4%
SMILES | Sm TGR inh | AmpC inh detg | AMA1-RON2 inh | RE007 growth inh | AmpC no deterg
O=C1c2ccccc2N2C(=O)c3ccccc3C2N1O (centres undefined) | 0.5% | -9.8% | -3.8% | -5.5% | -10.6%
CN(CCC#N)C(=O)CSc1nnc(-c2ccco2)n1N | 0.0% | 7.5% | 5.7% | 4.9% | 3.8%
CCOC(=O)C1CCN(Cc2ccc(O)c(OC)c2)CC1 | 56.2µM* | -9.9% | -8.7% | -10.3%[3.69 µM] | -3.6%
O=C(O)c1ccc(NC(=S)NC(=O)c2cncc(Br)c2)cc1 | 11.2µM* | 3.0% | 32.6% | -4.6% | -25.8%
O=C(Cn1cc(S(=O)(=O)Cc2ccc(F)cc2)c2ccccc21)NCc1ccccc1Cl | 6.6% | 14.2% | x | x | x
COCCCn1c(=O)c2sccc2n2c(CCCC(=O)Nc3cccc(OC)c3)nnc12 | 0.8% | -4.7% | x | x | x
CCCCOC(=O)c1ccc(Nc2nc3ccc(C)cc3n3cnnc23)cc1 | 0.9% | 8.5% | x | x | x
CC(OC(=O)C1=Cc2ccccc2OC1)C(=O)NC1CCCC1 (centres undefined) | 2.0% | 2.2% | -15.0% | 0.7% | 0.159µM*
CCc1cccc(C)c1NC(=O)C1CCCN1S(=O)(=O)c1cccc2nsnc12 (centres undefined) | 0.1% | -6.9% | x | x | x
COCCN(C)Cc1cn(-c2ccc(F)cc2F)nc1-c1ccccc1C | 5.01µM* | -0.9% | -10.4% | -7.4% | 148.4%
Cc1ccc(-c2cc(C(=O)NCc3ccccc3)c3c(-c4ccc(C)cc4)[nH]nc3n2)cc1 | 6.6% | 2.3% | x | x | x
O=C(Oc1ccc(N(C(=O)c2ccncc2)S(=O)(=O)c2ccc(Cl)cc2)cc1)c1ccncc1 | 17.8µM* | 0.5% | -6.2% | -5.7% | 78.2%
COc1ccc(C2(CNC(=O)/C=C/c3ccco3)CCCC2)cc1OC | 3.55µM* | -2.1% | -7.7% | -0.2% | 14.4%
Cc1cc(C(=O)c2ccccc2)c(NC(=O)CCl)s1 | 7.94µM* | 0.1% | 0.9% | -4.0% | -13.7%
CCOC(=O)N1CCC2(CC1)C(C#N)=C(N)Oc1c2c(C)nn1-c1cccc(Cl)c1 | 1.12µM* | -6.8% | -3.3% | -3.4% | -42.7%
CCC(=O)OC1(C)C(=O)C2=COC(c3ccc(OC)cc3)=CC2=C(Br)C1=O (centres undefined) | 11.2µM* | 1.1% | u | u | -24.4%
CCc1ccc(NC(=O)Cn2c(=O)c(-c3ccccc3NC(C)=O)nc3ccccc32)cc1 | 1.4% | 2.8% | x | x | x
O=S(=O)(c1ccc2ccccc2c1)N1CCCCCC1 | 7.1% | -2.8% | 23.1% | 12.4% | 82.1%

Bioassay records: PubChem BioAssay, National Center for Advancing Translational Sciences (NCATS)
